An excerpt weighted towards active compounds, which were near 7.6% of everything screened.
KB-3-1 cytotox – kills parental KB-3-1 adenocarcinoma cells; 400,000 compounds, 1.4% hits; KB-3-1 viability, CellTiter-Glo ATP luminescence, 72 h; AID 1347075; Potency, µM (titrated, usually from 46.1 µM), most hits filed as cytotoxic; further: potency means the concentration at half of the fitted maximal effect; on the % scale 0 is the no-effect control and ±100 the full control effect; nearly all actives have a fitted effect of over 60% in size
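KB-3-1 parental drug-naive adenocarcinoma cells in DMEM/10% FBS, incubated 72 h at 37 C with pin-transferred compounds across a concentration series. Viability by CellTiter-Glo luminescence; concentration-response curves fitted after normalization.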
KB-V1 cytotox – KB-V1 MDR subline cytotoxicity; KB-V1 MDR cells viability, CellTiter-Glo, 72 h; 400,000 compounds, 3.4% hits; Potency, µM (highest dose often 46.1 µM), actives largely listed as cytotoxic; further: potency means the concentration at half of the fitted maximal effect; on the % scale 0 is the no-effect control and ±100 the full control effect; nearly all actives have a fitted effect of over 60% in size
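In this primary screen, KB-V1 cells overexpressing P-gp are incubated with library compounds (lowest to highest concentration) for 72 h at 37 degrees C before a luminescent ATP viability read.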
KCNH2 3.1 inh – KCNH2 3.1 (human) potassium channel inhibition; U2OS KCNH2 3.1, thallium flux FluxOr; hits give low values; activity change, % (tested at about 1.8 µM); 340,000 compounds, 0.95% hits;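 active means maximum activity change below -70%; inconclusive means maximum activity change from -70% to -50%; inactive means maximum activity change above -50%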;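 further: thallium influx rate constant from kinetic fluorescence after stimulation buffer; on the % scale 0 is the no-effect control and ±100 the full control effect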
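Steps: virus added to U2OS suspension (4 h, RT, dark); medium with 10% FBS added, cells plated, 37 C overnight; FluxOr/Red40 loading buffer 45 min RT; stimulation buffer, 2 min kinetic read; rate constant normalized.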
MCF10A rereplic – DNA re-replication induction in MCF 10a cells | MCF 10A DNA re-replication, Hoechst nuclear intensity, 48 h | Potency, µM (top dose mostly 46.1 µM), for the others: at the highest dose activity, positive = re-replication, actives largely listed as activators | 350,000 compounds, 2.9% hits; further: potency means the concentration at half of the fitted maximal effect; % of control where 0% means no effect; nearly all actives have a fitted effect of over 50% in size
KCNH2 WT inh – blocks the wildtype human KCNH2 potassium channel; 340,000 compounds, 0.37% hits; U2OS, BacMam KCNH2, thallium flux FluxOr; hits give low values; Q12809; AID 720551; activity change, % at 1.84 µM;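 active means maximum activity change below -70%; inconclusive means maximum activity change between -70% and -50%; inactive means maximum activity change above -50%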; further: on the % scale 0 is the no-effect control and ±100 the full control effect
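U2OS cells transduced with wild-type KCNH2 virus are loaded with FluxOr dye for 45 min, and thallium flux is measured in kinetic reads before and after stimulation buffer. Rate constants are normalized to DMSO controls.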
SW480 rerep – inducers of DNA re-replication in SW480 colon cancer cells; SW480 DNA re-replication, Hoechst DNA content imaging, 48 h; Potency, µM (doses to about 46.1 µM), for inactives: top-dose re-replication activation, hits mostly activators; 340,000 compounds, 1.8% hits; AID 624297; further: potency means the concentration at half of the fitted maximal effect; % of control where 0% means no effect; nearly all actives have a fitted effect of over 55% in size
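Quantitative HTS format with DMSO vehicle controls; 48 hr drug incubation at 37 C, then 40 min Hoechst staining and scanning imager measurement at 405 nm excitation.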
* hit, by the source's call; i = inactive; ? = inconclusive; / = not tested or not shown; [ ] = dose if it differs, or a comment. Unless noted, the call rests on the fitted dose curve; in most records, active means well fitted curve in the direction sought with a large enough effect; inconclusive means small, poorly fitted or top-dose-only effect, or another doubt; inactive means no such curve, though single readings can be large; an effect the other way counts as inactive or inconclusive.

SMILES	KB-3-1 cytotox	KB-V1 cytotox	KCNH2 3.1 inh	MCF10A rereplic	KCNH2 WT inh	SW480 rerep
S=C1NCN(C2CCCCC2)CN1c1ccccc1	i	i	-96*	-2%	-3	?
COc1ccc(NC(=O)c2ccc(CN3C(=O)CCn4nc(C)cc43)cc2)c(OC)c1	i	i	/	/	/	/
CN(C)c1ccc(NC2=C(Cl)C(=O)c3ccccc3C2=O)cc1	?	i	-45	4.1µM*	?	2.9µM*
O=C(CCCn1c(=S)[nH]c2cc3c(cc2c1=O)OCO3)NCCc1ccc(Cl)cc1	i	i	6	/	6	/
O=C(CCc1ccccc1)Nc1ccnn1C1CCN(Cc2ncc[nH]2)CC1	i	?	-9	-1%	7	1%
CCN1CCc2c(sc(NC(=O)c3ccc(S(=O)(=O)N(C)c4ccccc4)cc3)c2C(=O)NC)C1	i	i	13	16µM*	-7	?
Cc1ccc2nc(Nc3nc(CSc4nnc(C)s4)cc(=O)[nH]3)nc(C)c2c1	?	23µM*	-22	1%	-22	?
CCOC(=O)CSc1nc2c(sc3ccccc32)c(=O)n1CCCN1CCOCC1	i	15µM*	-28	5%	3	-9%
CCOc1ccc(C(=O)Nc2ccc(S(=O)(=O)N3CCCCC3c3cccnc3)cc2)cc1 (configuration not stated)	?	i	/	/	/	/
CCC(C(=O)NCc1cccc(Br)c1)n1nc(C)c2c(C)n(-c3ccccc3)nc2c1=O (configuration not stated)	i	i	/	/	/	/
CC(C)(C)c1nc(SCC(=O)Nc2nc3c(s2)CCCC3)c2ccccc2n1	i	?	-28	2%	-7	-6%
CC(C)c1ccc(NC(=O)CSc2nnc(-c3ccccc3)n2C)cc1	i	i	/	/	/	/
O=C(CCc1ccc(S(=O)(=O)NCc2ccccc2)cc1)NCc1ccco1	i	21µM*	6	-5%	-11	-192%
COc1cc(-c2cc(NC=O)c3ncc(-c4ccccc4)n3c2)cc(OC)c1OC	i	?	/	/	/	/
C=NC(C(=O)NC1C(=O)N2C1SC(C)(C)C2C(=O)O)c1ccccc1 (configuration not stated)	/	/	/	9%	/	-2%
CCOc1ccc(CCNC(=O)c2cc3c(s2)-c2ccccc2OC3)cc1OCC	i	?	/	/	/	/
COc1ccc(-c2cc(=O)oc3cc(OC(=O)C4CCCCC4)c(Cl)cc23)cc1	i	i	?	12µM*	9	12µM*
O=C(Nc1ccc(Cl)cc1)N1CCSC1=NCc1ccccc1	i	i	-11	3%	-7	-8%
O=C(COc1ccc([N+](=O)[O-])cc1)N(Cc1cccs1)C1CCS(=O)(=O)C1 (configuration not stated)	i	i	-6	11%	6	-12%
CCN1CCN(CCOc2ccc(Cl)cc2)CC1	i	i	-9	?	-4	12%
O=C(NCC(c1ccco1)N1CCc2ccccc21)C(=O)Nc1ccccc1 (configuration not stated)	i	i	1	12%	-4	-476%
COc1c(Cl)cc(C(=O)Nc2cccc(-c3nc4ccccc4[nH]3)c2)cc1Cl	?	21µM*	/	/	/	/
Cc1ccccc1-c1nc2c(=O)n(C)c(=O)nc-2n(C)n1	2.1µM*	?	/	/	/	/
C=CCn1c(SCC(=O)Nc2cc(C)ccc2OC)nnc1-c1ccco1	i	i	-4	7%	-2	-3%
O=C(Nc1ccc(S(=O)(=O)Nc2cnc3ccccc3n2)cc1)c1ccc(F)cc1	i	i	0	-5%	0	7.3µM*
SMILES	KB-3-1 cytotox	KB-V1 cytotox	KCNH2 3.1 inh	MCF10A rereplic	KCNH2 WT inh	SW480 rerep
Cc1c(-c2ccccc2)sc2nc[nH]c(=S)c12	?	12µM*	-82*	3%	-116*	-4%
O=c1cc(N2CCCCC2)c(-c2ccccc2)nn1Cc1ccc(Cl)cc1Cl	i	i	-45	15µM*	-7	18%
COc1ccc(Oc2coc3cc(OC(=O)N4CCOCC4)ccc3c2=O)cc1	i	i	-18	-4%	-15	-1%
COc1ccc(Cl)cc1NC(=S)N(CCCN1CCOCC1)Cc1cn(C)c2ccccc12	?	i	16	?	4	23µM*
CCC1CCCCN1Cc1nc(Cc2ccccc2Cl)no1 (configuration not stated)	i	i	10	-6%	-1	1%
COc1ccccc1NC(=O)N1CCCC(C(=O)Nc2cccc(C)c2C)C1 (configuration not stated)	i	i	7	124%[0.0737 µM]	-21	-4%
CCOC(=O)N1CCC2CC1c1cc(-c3cccc(OC)c3)ccc12 (configuration not stated)	i	i	-15	?	-116*	-3%
O=C(c1ccc(S(=O)(=O)N2CCCCC2)cc1)N1CCN(Cc2ccc3c(c2)OCO3)CC1	?	2.6µM*	14	12%	24	-6%
O=C(Cn1c(=O)n(-c2ccccc2)c(=O)c2sc3ccccc3c21)N1CCCC1	i	i	/	/	/	/
Nc1cccc2c1C(=O)N(C(=O)/C=C/c1cccc(F)c1)C2=O	?	?	3	?	8	18µM*
CCC(CC)CN1CCC(CN2C(=O)C(=O)NC[C@@H]2CC(C)C)CC1	i	i	/	/	/	/
CN(/N=C\c1ccc(O)c(O)c1)c1nc(-c2ccccc2)cc(-c2ccccc2)n1	i	?	-15	?	-10	18µM*
CC1CCN(CCCOc2ccc(Cl)cc2Br)CC1	i	i	-17	1%	-41	-1%
Cc1ccc(S(=O)(=O)C(C#N)c2nc3ccccc3nc2N2CCCC2)cc1 (configuration not stated)	i	18µM*	-5	?	1	7%
COc1cc(NC(=O)c2cc(-c3ccc(C)cc3)on2)cc(OC)c1OC	i	i	-1	-5%	1	-3%
N#Cc1nc(Nc2cc(F)cc(F)c2)c2ncn(CCCO)c2n1	?	i	/	/	/	/
COc1ccccc1NC(=O)Cc1noc(CSc2nnc(C)n2C)n1	i	i	-1	0.65µM*	0	2%
c1ccc2c(c1)OCC(CNc1ncnc3sccc13)O2 (configuration not stated)	1.6µM*	?	-5	15%	-4	0%
Cc1cccc2nc(CSc3nc4ccccc4o3)cn12	?	16µM*	-9	23%	0	4%
CC(=O)C(N=Nc1ccccc1)(Sc1nnc(-c2ccccc2)n1-c1ccccc1)C(=O)Nc1ccccc1 (configuration not stated)	i	i	-20	6%	-1	5%
Cc1cc(NC(=O)Cn2nnc(-c3ccccc3NC(=O)c3ccccc3F)n2)no1	i	i	-10	2%	14	2%
